According to PubChem BioAssay (NCATS):
Where “and” joins values, the source holds several entries; their conditions need not be identical. Equal values may be shown once. Inconclusive results are not listed. The source holds several records for some structures; these can differ, active in one and inactive in another. Calls of active or inactive are those of the source. Unless noted, calls follow the shape of the dose curve; as a rule, active = well fitted curve in the direction sought with a large enough effect; inconclusive = small, poorly fitted or top-dose-only effect, or another doubt; inactive = no such curve, though single readings can be large; an effect the other way counts as inactive or inconclusive.
Potency is read from the fitted curve at half-maximal effect.

Biological target: Cytochrome P450 2C9 (Homo sapiens) (UniProt P11712)
Sequence (P11712 whole entry, looked up): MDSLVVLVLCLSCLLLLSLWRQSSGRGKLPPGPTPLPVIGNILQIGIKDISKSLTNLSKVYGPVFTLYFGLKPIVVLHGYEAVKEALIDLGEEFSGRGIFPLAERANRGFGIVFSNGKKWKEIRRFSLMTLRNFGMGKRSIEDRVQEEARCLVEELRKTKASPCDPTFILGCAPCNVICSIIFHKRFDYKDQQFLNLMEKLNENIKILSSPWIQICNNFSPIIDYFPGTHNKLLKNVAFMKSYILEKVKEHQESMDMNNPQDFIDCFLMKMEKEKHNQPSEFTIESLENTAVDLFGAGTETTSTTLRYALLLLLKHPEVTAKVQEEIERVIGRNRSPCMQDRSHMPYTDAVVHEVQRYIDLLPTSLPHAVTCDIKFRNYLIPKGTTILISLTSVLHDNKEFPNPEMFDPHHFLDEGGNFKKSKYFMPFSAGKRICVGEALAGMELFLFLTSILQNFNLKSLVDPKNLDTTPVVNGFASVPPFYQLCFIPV
Assay: Cytochrome P450 family 2 subfamily C member 9 (CYP2C9) small molecule antagonists: luciferase biochemical (cell-free) qHTS assay (AID 1645842; active = well fitted curve in the direction sought with a large enough effect in the repeat runs; an effect the other way counts as inactive or inconclusive; also: nearly all actives have a fitted effect of over 55% in size)
Conditions: P450-Glo CYP2C9 enzyme assay, luciferin luminescence; series mostly up to 57.4 µM
Outline: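 Luminescence, after 20 min with luciferin detection reagent, reflected CYP2C9 turnover during a 1 h NADPH-driven reaction at 37C. Enzyme-substrate mix contained 0.4% bovine serum albumin and was preincubated with compound 10 min at room temperature.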
For `CCN1CCN(c2ccc(Nc3cc(N(C)C(=O)Nc4c(Cl)c(OC)cc(OC)c4Cl)ncn3)cc2)CC1`, the Potency was 23.9 µM (active).
In the case of `CCCCn1c(=O)n(Cc2ccccc2F)c(=O)c2[nH]c(Cc3ccc(NC(C)=O)cc3)nc21`, the Potency is reported as 6.01 µM (active).
In the case of `Cc1cnc(CNC(=O)c2c(=O)c3ccc(N4CCCN(C)CC4)nc3n3c2sc2ccccc23)cn1`, the Potency is reported as “inactive”.
In the case of `CCOC(=O)N1c2ccc(C(F)(F)F)cc2[C@@H](N(Cc2cc(C(F)(F)F)cc(C(F)(F)F)c2)C(=O)OC)C[C@H]1CC`, the Potency is reported as “inactive”.
With `CN1CCN(c2cccc(Nc3nc4c(-c5ccc(S(C)(=O)=O)cc5)cccn4n3)c2)CC1` the Potency was 12 µM (active).

Tested on: not listed separately
Assay: Primary qHTS for inhibitors of nuclear receptor binding SET domain protein 2 (NSD2) in an isogenic RCH-ACV NSD2 p.E1099K mutant (9B) (AID 1645876); also: nearly all actives have a fitted effect of over 70% in size
Conditions: RCH-ACV (leukaemia line) NSD2 E1099K (9B) viability, CellTiter-Glo, 72 h; series mostly up to 44.9 µM
For `N#Cc1c(N(CC(=O)O)CC(=O)O)sc(C(=O)O)c1CC(=O)O`, the Potency was “inactive”.
With `COc1ccc(Cn2ccc3ccc(C(=O)NO)cc32)cc1` the Potency was 9.16 µM (active) and 13.2 µM (active).
With `CN(C)CCCNC(=O)c1ccc(-c2cc(O)c3ncccc3c2)cc1` the Potency was 9.2 µM (active) and 10.5 µM (active).
In the case of `CCOC(=O)c1c(CSc2ccccc2)n(C)c2cc(Br)c(O)c(CN(C)C)c12`, the Potency is reported as 18.6 µM (active).
For `N#CC1(c2cccc(C(=O)Nc3cc(Oc4ccc5nc(NC(=O)C6CC6)sc5n4)ccc3F)c2Cl)CC1`, the Potency was 1.83 µM (active) and inactive.
For `COC1CCC(C(=O)c2ccc3nc4c(cc3c2)CCCO4)CC1` (stereo not drawn), the Potency was “inactive”.
In the case of `CCN1CCN(c2ccc(Nc3cc(N(C)C(=O)Nc4c(Cl)c(OC)cc(OC)c4Cl)ncn3)cc2)CC1`, the Potency is reported as “inactive”.
With `OC(c1cc(C(F)(F)F)nc2c(C(F)(F)F)cccc12)C1CCCCN1` (stereo not drawn) the Potency was 11.8 µM (active).
